Assay outcomes (PubChem BioAssay)
Hits are enriched below; roughly 4.7% of the tested compounds scored in any of these assays.
MPTP block – permeability transition pore inhibition; AID 602449; inhibition, % at 10 µM; isolated mouse mitochondria, Ca2+ swelling absorbance, 30 min; 360,000 tested, 1.4% active;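 active = inhibition of 50% or more, scaled per plate between neutral and stimulator controls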;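 note: 0% = DMSO wells given calcium and 100% = 1 mM EGTA wells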
DSG3 Ab inh – inhibitors of pemphigus antibody binding to human desmoglein-3; AID 588358; binding (percent of control), % at 10 µM; P32926; DSG3-coupled beads, scFv-anti-DSG3-GFP binding, flow cytometry; active compounds read low; 310,000 tested, 0.48% active;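 active = binding more than 3 SD below its plate's average and above zero; inconclusive = below that plate limit but binding exactly zero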;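 note: hits lower antibody fragment binding to DSG3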
ADAM10 inh – ADAM10 inhibition, QFRET primary screen | 370,000 tested, 0.62% active | inhibition, % at 7 µM | recombinant ADAM10, EDANS/DABCYL FRET peptide cleavage, 3 h;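 active = inhibition above a per-campaign cutoff equal to the mean of compounds falling between control-based bounds plus 3 SD, cut at about 20% in these data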;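 note: 0% = DMSO wells while the 100% control is not disclosed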
Target sequence (O14672 214-748 limits assumed): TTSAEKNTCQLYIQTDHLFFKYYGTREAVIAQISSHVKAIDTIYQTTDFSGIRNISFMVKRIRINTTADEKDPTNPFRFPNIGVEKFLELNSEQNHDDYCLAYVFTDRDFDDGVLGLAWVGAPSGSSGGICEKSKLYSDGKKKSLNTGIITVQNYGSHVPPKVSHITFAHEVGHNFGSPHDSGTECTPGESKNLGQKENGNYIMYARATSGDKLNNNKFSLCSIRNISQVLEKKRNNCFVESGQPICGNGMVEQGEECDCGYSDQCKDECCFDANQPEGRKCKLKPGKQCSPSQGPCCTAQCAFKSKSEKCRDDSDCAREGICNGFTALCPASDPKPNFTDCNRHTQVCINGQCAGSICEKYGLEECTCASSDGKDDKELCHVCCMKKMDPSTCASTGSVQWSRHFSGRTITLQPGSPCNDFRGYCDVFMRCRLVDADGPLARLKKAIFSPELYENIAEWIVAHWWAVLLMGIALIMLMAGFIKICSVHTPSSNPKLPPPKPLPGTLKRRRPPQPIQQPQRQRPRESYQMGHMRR
proKLK7 act – activates the human kallikrein-7 zymogen. P49862. purified proKLK7, EDANS-DABCYL substrate fluorescence; 100% is mature enzyme control, 0% vehicle. activation, % at 7 µM. 370,000 tested, 0.9% active;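 active = activation above the mean of all tested compounds plus 3 SD, computed per campaign excluding outliers beyond control limits, cut at about 13% in these data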
ADAM17 inh – inhibits human ADAM17 | P78536 | recombinant ADAM17, EDANS/DABCYL FRET peptide cleavage | inhibition, % at 6.95 µM | 370,000 tested, 0.83% active | AID 720648;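 active = inhibition above the mean of compounds lying between control limits plus 3 SD, set per campaign, cut at about 8.5% in these data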;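 note: 0% = DMSO-only wells as the low control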
rCAG RNA binder – r(CAG) repeat RNA binding; TO-PRO-1 dye displacement fluorescence; inhibition, % at 3 µM; 370,000 tested, 1.3% active; AID 651821;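 active = inhibition above the plate cutoff, the mean of all test compounds on that plate plus 3 SD, cut at about 35% in these data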;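 note: 0% = DMSO alone and 100% = 100 µM mitoxantrone as full dye displacement; higher means more dye released from RNA so lower well fluorescence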
proKLK7 act conf – proKLK7 activation, confirmation; shares compounds with proKLK7 act; purified proKLK7, EDANS-DABCYL substrate fluorescence; scaled: vehicle 0, mature enzyme 100; activation, % at 7 µM; 3,200 tested, 68% active; AID 686949;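 active = activation, as change over the incubation, above the mean of all tested compounds plus 3 SD, cut at about 13% in these data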
EDANS-DABCYL int – fluorescence interference counter-screen for KLK7 activators | shares compounds with proKLK7 act | EDANS-DABCYL substrate fluorescence interference, no enzyme, 4 h; solvent 0%, active enzyme control 100% | activation, % at 7 µM | 3,200 tested, 80% active | AID 686952;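 active = activation above the all-compound mean plus 3 SD, ignoring values outside control-based bounds, cut at about 4.8% in these data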;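 note: value is the 4 h activation minus the activation read at time zero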
EDANS interf – EDANS fluorescence interference in dose response, no enzyme | shares compounds with proKLK7 act | AID 720493 | EDANS-DABCYL peptide fluorescence interference | 250 tested, 20% active | EC50, µM;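 active = compounds that raise the fluorescence signal in this interference counterscreen, with EC50 at or below 10 µM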;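 note: intact quenched peptide substrate alone read at 355 nm excitation and 520 nm emission; signal is fluorescence gain from T0 to T4 after four hours at room temperature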
* = called active by the depositor; i = inactive; ? = inconclusive; nt = no result given.

SMILES | MPTP block | DSG3 Ab inh | ADAM10 inh | proKLK7 act | ADAM17 inh | rCAG RNA binder | proKLK7 act conf | EDANS-DABCYL int | others
COc1ccc(-c2cc3nc[nH]c(=O)c3s2)cc1 | -1 | 91 | i | 41* | i | 2 | -6 | 15*
CCOC(=O)CN1CCCc2nc(-c3ccc(OC)cc3)ccc21 | nt | nt | -450 | 12 | -125 | 10 | nt | nt
CCOCCCNc1nc2nc3ccc(C)cn3c(=O)c2cc1C(=O)NCC1CCCO1 (centres undefined) | -2 | 102 | i | 55* | i | -1 | 16* | 26*
CCNC(=O)N1CCN(c2ccc(N3CCN(Cc4ccccc4)[C@H](C)C3)c(C)c2)[C@H](C)C1 | nt | nt | -7 | 1 | -2 | 2 | nt | nt
Cc1ccc(CNC(=O)c2[nH]c(C(F)(F)F)nc2-c2ccccc2)cc1 | -1 | nt | -4 | 0 | 5 | 7 | nt | nt
Cc1ccc2cc3cc(C(=O)NCCCN4CC(C)CC(C)C4)oc3nc2c1 (centres undefined) | 2 | 103 | i | 30* | -354 | 0 | 4 | -1
CCc1ccc(/C=C2\Oc3c(ccc(O)c3CN3CCN(CCO)CC3)C2=O)cc1 | 0 | 101 | -87 | 28* | -39 | -9 | 1 | 6.5*
C[C@@H]1CCCN1c1ccc2c(c1)OCCCN(C1CC1)S2(=O)=O | nt | nt | 1 | 0 | -3 | 3 | nt | nt
COc1c2ccoc2nc2c(OC)c(OC[C@@H](O)C(C)(C)O)ccc12 | -1 | 96 | i | 24* | -380 | 0 | 37* | 40*
COc1ccc(Cl)cc1C(=O)Nc1nc2ccccc2[nH]1 | 2 | 105 | -281 | 27* | -133 | 6 | -3 | -15
CC(=O)N1C[C@@H](CN2C(=O)CCC2=O)[C@@H]2C[C@H]1c1ccccc1N2C | nt | nt | -14 | 0 | -6 | 0 | nt | nt
CCc1cc2c(CN3CCN(CC)CC3)cc(=O)oc2cc1O | 1 | 99 | i | 71* | i | -3 | 73* | 75*
CCOC(=O)N[C@H](C(=O)N1CCC[C@H]1C(=O)NC1CCCC1)c1ccccc1 | nt | nt | 5 | 0 | 2 | 2 | nt | nt
CCOC(=O)CC[C@H]1CC[C@]2(CCCN(S(C)(=O)=O)C2)O1 | nt | nt | 3 | 0 | 2 | 1 | nt | nt
COc1ccc(S(=O)(=O)NCCc2cn3nc(C)c(C)nc3n2)cc1F | 1 | 100 | i | 20* | -357 | 1 | 73* | 81*
O=C(Cc1cc(=O)oc2cc(O)ccc12)N[C@@H](Cc1c[nH]c2ccccc12)C(=O)O | -1 | 103 | i | 16* | -256 | 5 | 91* | 90*
CCOCCCn1c(=NC(=O)c2ccco2)c(C(=O)OCC)cc2c(=O)n3cccc(C)c3nc21 | 4 | nt | i | 39* | i | -5 | 23* | 9.2* | EDANS interf=i
CCOC(=O)CNc1c(-c2ccc(F)cc2)nc2cnccn12 | -1 | nt | i | 65* | i | -6 | 63* | 65*
COc1ccc(-c2noc(N3CCC(C(=O)N(C)c4ccccc4)CC3)n2)cc1 | 0 | 104 | -1 | 0 | 2 | -1 | nt | nt
O=C(Nc1ccccc1[N+](=O)[O-])NC1CCCCN(Cc2cccc(Cl)c2)C1=O (centres undefined) | nt | nt | 6 | 0 | 2 | 0 | nt | nt
CC(C)C[C@H]1COc2c(Cl)cccc2S(=O)(=O)N1 | nt | nt | -18 | 1 | 0 | 3 | nt | nt
CCCc1cc(NCCCN2CCOCC2)n2c(nc3ccccc32)c1C#N | 2 | 105 | i | -11 | -406 | -2 | nt | nt
COCCOC(=O)c1c(C)oc2ccc(O)c(CN3CCC(C)CC3)c12 (tested in a mixture with another compound) | 6 | 88 | -3 | 0 | -2 | 2 | nt | nt
CCOC(=O)/C(=C\Nc1ccc(OCc2ccccc2)cc1)NC(=O)c1ccccc1 | nt | nt | -7 | 0 | -2 | 4 | nt | nt
